Screening data: PubChem, The Scripps Research Institute Molecular Screening Center
ZTA counter – counter-screen for EBNA-1 inhibitors: inhibitors of Epstein-Barr virus ZTA | P03206 | ZTA-DNA binding, fluorescence polarization | inhibition, % at 11 µM | 320,000 compounds, 0.15% hits | AID 2234; in the data active = inhibition above about 33%
EBNA-1 inhibitor – blocks EBNA-1 binding to DNA; EBNA-1 DNA binding, fluorescence polarization; inhibition, % at 14.8 µM; 300,000 compounds, 0.34% hits; AID 1950; in the data active = inhibition above about 28%
PREPL inh – inhibitors of human prolyl oligopeptidase-like enzyme PREPL; Q4J6C6; recombinant PREPL, fluorescence polarization activity-based probe; inhibition, % at 5.96 µM; 320,000 compounds, 0.68% hits
Target sequence (Q4J6C6 whole entry, looked up): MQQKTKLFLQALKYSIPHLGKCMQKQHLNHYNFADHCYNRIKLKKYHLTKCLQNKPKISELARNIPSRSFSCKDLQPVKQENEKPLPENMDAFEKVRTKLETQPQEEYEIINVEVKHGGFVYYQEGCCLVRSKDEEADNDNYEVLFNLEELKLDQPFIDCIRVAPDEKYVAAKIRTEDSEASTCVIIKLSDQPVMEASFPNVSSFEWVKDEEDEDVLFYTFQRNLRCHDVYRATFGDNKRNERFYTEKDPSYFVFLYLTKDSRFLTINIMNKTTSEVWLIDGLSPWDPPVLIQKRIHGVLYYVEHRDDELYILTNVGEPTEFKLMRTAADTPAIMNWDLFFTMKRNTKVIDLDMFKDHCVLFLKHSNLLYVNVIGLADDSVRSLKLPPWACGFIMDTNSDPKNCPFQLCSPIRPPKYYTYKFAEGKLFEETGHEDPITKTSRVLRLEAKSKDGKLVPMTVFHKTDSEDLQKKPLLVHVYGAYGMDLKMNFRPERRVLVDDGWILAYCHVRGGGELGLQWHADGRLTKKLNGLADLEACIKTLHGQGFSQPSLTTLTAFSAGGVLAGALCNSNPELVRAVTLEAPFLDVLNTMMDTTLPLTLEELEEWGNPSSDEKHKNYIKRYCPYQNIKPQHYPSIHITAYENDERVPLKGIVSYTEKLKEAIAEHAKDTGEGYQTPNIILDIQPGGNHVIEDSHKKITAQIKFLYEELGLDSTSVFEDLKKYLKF
LYPLA2 counter – counter-screen for PME1 inhibitors: inhibitors of human LYPLA2 | recombinant LYPLA2, FP-Rh probe fluorescence polarization | 320,000 compounds, 0.38% hits | AID 2177 | inhibition, % at 5.9 µM;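 active = inhibition above the screen-wide mean plus 3 SD, limit set per campaign, cut at about 26% in these data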
LYPLA1 counter – LYPLA1 (human) inhibition in PME1 counter-screen; O75608; recombinant LYPLA1, FP-Rh probe fluorescence polarization; inhibition, % at 5.9 µM; 320,000 compounds, 0.16% hits; AID 2174;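 active = inhibition above the mean of all tested compounds plus 3 SD, set per campaign, cut at about 14% in these data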;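 also: inhibitors block serine hydrolase probe labeling of LYPLA1 so polarization falls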
Zta DNA confirm – EBV ZTA DNA binding inhibition, confirmation | shares compounds with ZTA counter | Zta-ZRE DNA binding, fluorescence polarization | inhibition, % at 11.1 µM | 320 compounds, 30% hits | AID 2361;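 active = mean inhibition across triplicate runs above the hit threshold derived for the original primary screen, cut at about 33% in these data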
EBNA-1 counter – EBNA-1 DNA binding inhibition, counter-screen for ZTA | 320 tested, under 10 active | shares compounds with ZTA counter | fluorescence polarization | inhibition, % at 14.8 µM; call rule not given here
PREPL confirm – confirmation of human PREPL enzyme inhibitors. shares compounds with PREPL inh. recombinant PREPL, fluorescence polarization activity probe. inhibition, % at 5.96 µM. AID 2803. 2,000 compounds, 67% hits
Hits are given with their value; . = inactive; / = not tested or not shown. Sampled rows, rich in hits. Any-hit rate of the full collection: about 1.3%. Rule as the data show it, unless noted: active = inhibition above about 43%; inactive = the rest.

SMILES	ZTA counter	EBNA-1 inhibitor	PREPL inh	LYPLA2 counter	LYPLA1 counter	Zta DNA confirm	EBNA-1 counter	PREPL confirm
CCN1/C(=C/c2ccc3ccccc3[n+]2CC)C=Cc2ccccc21	.	.	47	.	.	/	/	49
C#CCOCCOCCOCCNc1nc(N2CCN(C(=O)CCCCCCCCCCNC(=O)[C@H](CCCCN)n3cc(C)nn3)CC2)nc(N2CCN(C(=O)CCCCCCCCCCNC(=O)[C@H](CCCN=C(N)N)n3cc(C[C@@H](C)CC)nn3)CC2)n1	51.1	.	46.9	.	.	47.4	.	55.9
Cc1ccc(C)c(S(=O)(=O)N2CCN(C(=O)CCCc3c[nH]c4ccccc34)CC2)c1	.	.	47	.	.	/	/	.
Cc1ccc(C2CC(c3ccccc3C)n3nc(N)nc3N2)cc1 (stereo not drawn)	.	.	47	.	.	/	/	48
c1ccc(-c2csc3ncnc(N4CCN(Cc5ccc6c(c5)OCO6)CC4)c23)cc1	.	.	.	.	.	/	/	/
NC(=S)N/N=C/c1ccc2ccccc2c1	.	.	.	.	.	/	/	/
COc1ccc(/C=N/NC(=O)c2ccc(-c3ccccc3)cc2)cc1O	.	.	.	.	.	/	/	/
COc1cc(/C=C2/C(=N)N3C(=NC2=O)SN=C3S(=O)(=O)C(C)C)ccc1OC(=O)c1ccco1	.	.	.	.	.	/	/	/
CN(C)c1ccc(N/C=C/C(=O)c2ccc(F)cc2)cc1	78.3	.	.	.	.	.	.	/
CCCCCCCCCCCCCCCC[N+](C)(C)CCN(Cc1ccc(OC)cc1)c1ncccn1	34.8	.	60.1	.	.	76.5	.	63.3
Cc1oc2cc3oc(=O)c(CCC(=O)NCCN4CCOCC4)c(C)c3cc2c1C	.	.	.	.	.	/	/	/
C#CCOCCOCCOCCNc1nc(N2CCN(C(=O)CCCCCCCCCCNC(=O)[C@@H](CCSC)n3cc(CCO)nn3)CC2)nc(N2CCN(C(=O)CCCCCCCCCCNC(=O)[C@H](CCC(=O)O)n3cc(CCCCCN)nn3)CC2)n1	.	.	.	.	.	/	/	/
O=c1[nH]c(-c2ccc(Cl)cc2)nc(=S)[nH]1	45.7	.	.	.	.	.	.	/
Cc1nc2c(-c3ccc(F)cc3)cnn2c(N)c1-c1ccc(F)cc1	38.0	.	.	.	.	.	.	/
COc1ccc(Br)cc1CNc1ccc(O)cc1	39.7	.	.	.	.	.	.	/
COc1ccc(Nc2nnc(SC(C(=O)Nc3cc(C)ccc3C)c3ccccc3)s2)cc1 (stereo not drawn)	.	.	.	.	.	/	/	/
CC(NC(=O)COc1ccccc1)C(=O)N1CCN(c2ccccc2)CC1 (stereo not drawn)	.	/	.	.	.	/	/	/
O=C(O)C1C2C=CC(O2)C1C(=O)Nc1cccc(C(F)(F)F)c1 (stereo not drawn)	.	.	.	.	.	/	/	/
CN(C)C(=O)CSc1nc2ccc(C(=O)c3ccccc3)cc2[nH]1	.	.	.	.	.	/	/	/
Cc1ccn(CC(C)C(=O)O)n1 (stereo not drawn)	166.3	.	.	.	.	.	.	/
CN(C)c1ccc(C(O)P(=O)(OCc2ccccc2)c2ccc(N(C)C)cc2)cc1 (stereo not drawn)	.	.	51	.	.	/	/	53
COc1cccc(C2=CC(c3ccc(N(C)C)cc3)n3nnnc3N2)c1 (stereo not drawn)	.	.	70	.	.	/	/	54
CN(C)c1ccc(N/C=C/C(=O)c2ccco2)cc1	91.1	.	.	.	.	.	.	/
CC[N+](C)(C)CCN(Cc1ccc(Cl)cc1)c1ccccn1	.	.	.	.	.	/	/	/
Cc1ccc(S(=O)(=O)N(C)C)cc1NC(=O)COC(=O)C1CCN(S(=O)(=O)c2cccs2)CC1	.	.	.	.	.	/	/	/
SMILES	ZTA counter	EBNA-1 inhibitor	PREPL inh	LYPLA2 counter	LYPLA1 counter	Zta DNA confirm	EBNA-1 counter	PREPL confirm
CNc1oc(-c2ccccc2Cl)nc1P(=O)(c1ccccc1)c1ccccc1	.	.	44	.	.	/	/	55
Cc1ccc(C(=O)Nc2ccc(C(=O)N/N=C/c3ccncc3)cc2)cc1	47.2	.	.	.	.	45.1	.	/
CC(C)c1nnc(SCC(=O)N2CCc3ccccc32)n1N	.	.	.	.	.	/	/	/
COCCn1c(Cc2ccccc2)nnc1SC(C)C(=O)NC1CC1 (stereo not drawn)	.	/	.	.	.	/	/	/
COc1ccc(C(=O)N/C(=C/c2cccnc2)C(=O)Nc2cccc(C(C)=O)c2)cc1OC	.	.	.	.	.	/	/	/
C#CCOCCOCCOCCNc1nc(N2CCN(C(=O)CCCCCCCCCCNC(=O)[C@H](CCCCN)n3cc(CCO)nn3)CC2)nc(N2CCN(C(=O)CCCCCCCCCCNC(=O)[C@H](CCCCN)n3cc(C[C@@H](C)CC)nn3)CC2)n1	54.9	.	45.4	.	.	80.6	.	54.7
CC(=O)N1N=C(c2ccccc2OC(=O)/C=C/c2ccccc2)CC1c1ccccc1 (stereo not drawn)	.	.	.	.	.	/	/	/
C#CCOCCOCCOCCNc1nc(N2CCN(C(=O)CCCCCCCCCCNC(=O)[C@@H](CCC(=O)O)n3cc(CCCCCN)nn3)CC2)nc(N2CCN(C(=O)CCCCCCCCCCNC(=O)[C@H](CO)n3cc(CCCCCN)nn3)CC2)n1	37.1	.	45.7	.	.	.	.	.
Cc1cc(N)n2ncc(-c3ccc(F)cc3)c2n1	.	.	.	.	.	/	/	/
O=C(CCCn1c(=O)oc2ccccc21)N1CCN(c2ccc(F)cc2)CC1	.	.	.	.	.	/	/	/
Cc1ccn(CCSCC(=O)O)n1	.	.	.	.	.	/	/	/
CCN1/C(=C/c2cc[n+](C)cc2)C=Cc2cc(C)ccc21	.	.	.	.	.	/	/	/
CN1CCCC1CCNc1ccc2sc3ccccc3c(=O)c2c1 (stereo not drawn)	.	.	51	.	.	/	/	48
COc1cccc(NC(=S)N2CCN(c3ccc([N+](=O)[O-])cc3)CC2)c1	.	.	.	.	.	/	/	/
COc1ccc(C2CC(c3ccccc3C)n3nc(N)nc3N2)cc1 (stereo not drawn)	.	.	51	.	.	/	/	48
CC(=O)Nc1cccc(NC(=O)C(=O)NCC(c2ccco2)N2CCc3ccccc32)c1 (stereo not drawn)	.	.	.	.	.	/	/	/
Cn1c(N)c(C(=O)COC(=O)C2=NNC(=O)CC2)c(=O)n(C)c1=O	.	.	.	.	.	/	/	/
COc1ccc(CC(=O)N(CCC2=CCCCC2)c2c(N)n(Cc3ccccc3)c(=O)[nH]c2=O)cc1OC	.	.	.	.	.	/	/	/
Cc1cccc(NC(=O)COc2ccc(/C=C\c3[nH]c(=O)[nH]c(=O)c3[N+](=O)[O-])cc2)c1	44.3	.	.	.	.	41.7	.	/
O=C(CN1C(=O)C2CC=CCC2C1=O)N1CCN(c2ccc([N+](=O)[O-])cc2)CC1 (stereo not drawn)	.	.	48	.	.	/	/	.
N#CC1CC(c2ccccc2)Nc2cc(Cl)ccc2N1 (stereo not drawn)	.	.	.	.	.	/	/	/
